Assay outcomes: PubChem BioAssay, National Center for Advancing Translational Sciences (NCATS)
Rows were chosen to be rich in hits. Some 19% of all compounds tested hit in one or more screens of this group.
SARS PLP yeast: blocks SARS-CoV papain-like protease in a yeast assay. AID 485353. Potency, µM (doses to about 32.9 µM), for inactives: at the top dose activity, positive = growth rescue, most hits filed as activators. 330,000 tested, 0.19% active. S. cerevisiae expressing SARS-CoV PLpro, growth rescue; calls by dose curve; note: potency is the fitted concentration of half-maximal effect; 0% is about no effect; nearly all actives have a fitted effect of over 55% in size
Pf growth 48h: inhibits P. falciparum growth in the first generation, 48 h | P. falciparum luciferase growth in erythrocytes, 48 h | Potency, µM (highest dose often 28.7 µM), inactives show at the top dose activity change, negative = inhibition, hits mostly inhibitors | 310,000 tested, 5.9% active | AID 504832; note: potency is the fitted concentration of half-maximal effect; % is set by controls: 0 for no effect and ±100 for the full control effect
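Growth was read as firefly luciferase luminescence after a 48 h, 37 C, 5% CO2 exposure of compounds to reporter-bearing P. falciparum cultures (0.1% parasitemia, 2% hematocrit final) in Albumax-supplemented RPMI 1640.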
CHX counter: counter-screen for Shiga toxin inhibitors: cycloheximide protein synthesis inhibition; AID 2314; cell reporter, cycloheximide protein synthesis inhibition counterscreen; 300,000 tested, 12% active; max response, %; in the data active = max response mostly above about 13%, no sharp cut-off; inactive = mostly below about 14%; note: read at 38.3 µM for the half of the compounds with a filed dose; 0% is about no effect
Shiga toxin inh: inhibitors of Shiga toxin in Vero cells; inhibition, % at 38.7 µM; 290,000 tested, 9.2% active; Vero cells, Shiga toxin protein synthesis inhibition reporter; in the data active = inhibition mostly above about 28%, no sharp cut-off; inactive = mostly below about 43%; note: 0% is about no effect
Pf growth 96h: inhibits malaria parasite growth, 96 h; P. falciparum luciferase reporter growth, 96 h; Potency, µM (highest dose often 28.7 µM), without a hit: at the top dose activity change, negative = inhibition, usual class: inhibitors; 320,000 tested, 6.9% active; AID 504834; note: potency is the fitted concentration of half-maximal effect; % is set by controls: 0 for no effect and ±100 for the full control effect
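Readout is luminescence from an integrated firefly luciferase in P. falciparum. Red cells, 2% hematocrit and 0.05% parasitemia final, were cultured with compound through two parasite generations (96 hours) at 37 C, 5% CO2.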
AMA1 RON2 block: inhibitors of Plasmodium falciparum AMA1-RON2 interaction; 360,000 tested, 0.2% active; AlphaScreen AMA1-biotinylated RON2 peptide binding; Potency, µM (top dose mostly 58.2 µM), without a hit: top-dose activity change, negative = inhibition, most hits filed as inhibitors;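 note: potency is the fitted concentration of half-maximal effect; 0% = vehicle wells and -100% = peptide control; nearly all actives have a fitted effect of over 45% in size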
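AMA1 (3D7) with his tag at 25 nM final met compounds first, then biotinylated RON2 peptide at 25 nM; detection used donor plus acceptor beads, 10 µg/mL apiece, read by AlphaScreen after 30 min at room temperature.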
An asterisk follows results filed as active; i = inactive; ? = inconclusive; · = no result given; + = active, no number; [ ] = dose if it differs, or a comment. Unless noted, calls come from the whole dose curve; as a rule, active = well fitted curve in the direction sought with a large enough effect; inconclusive = small, poorly fitted or top-dose-only effect, or another doubt; inactive = no such curve, though single readings can be large; an effect the other way counts as inactive or inconclusive.

SMILES | SARS PLP yeast | Pf growth 48h | CHX counter | Shiga toxin inh | Pf growth 96h | AMA1 RON2 block
O=C(Nc1cccc(NC(=O)c2cccs2)c1)c1ccco1 | -2% | 1% | 2 | 3 | 11% | -3%
CC(C)n1nc(C(=O)OCC(=O)c2c[nH]c3ccccc23)c2ccccc2c1=O | 16% | · | 10 | -5 | 6.6µM* | -7%
COc1ccc(NC(=O)C(C2CC2)n2c(=O)c(-c3ccccc3)nc3ccccc32)cc1 (stereo not drawn) | · | · | · | · | · | 7%
Cn1c(=O)c2c(nc(N3CCc4ccccc4C3)n2Cc2ccccc2F)n(C)c1=O | -17% | 13µM* | -3 | 1 | -22% | 12%
O=C(Nc1cccc(-c2nnco2)c1)c1cccs1 | 0% | 36% | 1 | 12 | 36% | -4%
Cc1ccc2nc(/C=C/c3cccc(F)c3)ccc2c1 | 2% | 254% | 65* | 90* | 287% | 45%
C=CCNC(=O)N1CCCC(C(=O)c2cccc(OC(C)C)c2)C1 (stereo not drawn) | -3% | 49% | 26* | 118* | ? | -7%
CCOc1ccc(CCNC(=O)C(C)n2nc(C)c3c(C)n(-c4ccccc4)nc3c2=O)cc1 (stereo not drawn) | ? | ? | -7 | -4 | 13µM* | 1%
CCOC(=O)CSc1nc2nc(Cl)c(Cl)nc2[nH]1 | · | · | · | · | · | -13%
Cc1ccc(C(=O)NCCc2cccs2)cc1 | -1% | 223% | 1 | -13 | ? | 3%
CC(C)(C)c1ccc(-c2noc(CCC(=O)NCc3ccco3)n2)cc1 | -5% | 126% | 34* | 73 | 327% | 0%
C=CCOc1cccn2c(N(C)C(=O)c3ccc(OC)cc3)c(CC)nc12 | · | · | · | · | · | 17%
COc1ccc2cc3cc(C(=O)NCCN4CCN(Cc5ccccc5)CC4)oc3nc2c1 | -1% | ? | -4 | -10 | 11% | 8%
C[C@H]1CN([C@@H](C)CO)C(=O)c2cccc(NC(=O)Nc3ccc(C(F)(F)F)cc3)c2O[C@@H]1CN(C)S(=O)(=O)c1ccc(Cl)cc1 | 4% | · | · | · | · | -3%
Cc1ccc2nc(NC(=O)c3cc(-c4ccco4)nc4ccccc34)sc2c1 | -7% | 27% | 24* | 35 | ? | -1%
CCCCN(C(=O)CSc1nncn1-c1ccccc1)c1c(N)n(Cc2ccccc2)c(=O)[nH]c1=O | -1% | 8% | -2 | -5 | 0% | 4%
CCOC(=O)C1=C(c2ccccc2)N=c2s/c(=C\c3cc(OC)c(OC)c(OC)c3)c(=O)n2C1c1cccs1 (stereo not drawn) | 13% | 0.66µM* | 4 | 25 | ? | 22%
COc1ccc(-c2cn(CCO)c(-c3ccncc3)n2)cc1 | 2% | 24% | · | · | 0% | 9%
Clc1nc2ccccc2cc1/C=N/Nc1nc2ccccc2[nH]1 | -11% | 0.52µM* | 41* | 21 | ? | 98%
CC(=O)N1CCN(Cc2nc3cc(NC(=O)NC4CCCCC4)ccc3n2C)CC1 | -2% | -26% | -2 | 24 | 16% | 14%
S=c1[nH]nc(COc2cccc3ccccc23)n1Cc1ccccc1 | -1% | 5% | -1 | 15 | -5% | 72%
CCCCCC(=O)Nc1ccc(C2C(=O)c3ccccc3C2=O)cc1 | 3% | 13µM* | -1 | -3 | ? | 12%
O=C(Nc1cc(-c2nc3ncccc3o2)ccc1Cl)c1ccc([N+](=O)[O-])o1 | 0% | ? | -1 | 37 | 30% | -8%
O=C(O)c1cccc(S(=O)(=O)Nc2ccc3c(c2)CCC3)c1 | 5% | 39% | 4 | -20 | 4.1µM* | 11%
CC1(C)Oc2ccc(C(=O)Nc3ccccc3)cc2N(CC#N)C1=O | 1% | -5% | 18* | 38* | 2.9µM* | -11%
SMILES | SARS PLP yeast | Pf growth 48h | CHX counter | Shiga toxin inh | Pf growth 96h | AMA1 RON2 block
C=CCNC(=O)c1ccc(-c2ccc([N+](=O)[O-])cc2)o1 | 8% | 64% | 19* | + | 31% | -5%
CCN(CC)S(=O)(=O)c1cccc(-c2nnc(SCC(=O)NCCC3=CCCCC3)n2N)c1 | -8% | -16% | 2 | -8 | 12µM* | -17%
COc1ccc(OC)c(NC(=O)C2CCN(S(=O)(=O)c3ccc4c(c3)CC(C)N4C(C)=O)CC2)c1 (stereo not drawn) | -5% | ? | -2 | 9 | 15µM* | -10%
COCCOc1ccc(C(F)(F)F)cc1Nc1nc2ccccc2o1 | -3% | 16% | 30* | 100* | 51% | 31%
Cc1nn(Cc2c(F)c(F)c(F)c(F)c2F)c(C)c1NC(=O)c1nn(C)c(C)c1Br | -1% | -8% | -2 | 5 | -1% | -13%
CC(=O)Nc1ccc(OCCOc2ccc(NC(C)=O)cc2)cc1 | 1% | · | -4 | -7 | 5% | 7%
O=C(NN=Cc1ccccc1)C(Oc1ccccc1)c1ccccc1 (stereo not drawn) | · | · | · | · | · | -18%
CCCCN=Cc1c(C)[nH]n(-c2ccccc2)c1=S | 5% | 29% | 25* | 34 | 50% | 30%
CCCn1c(N)c(N(CCOC)C(=O)c2ccc(S(=O)(=O)N3CCOCC3)cc2)c(=O)[nH]c1=O | · | · | · | · | · | 13%[11.6 µM]
CC1(C(=O)NS(=O)(=O)c2ccccc2Cl)CCN1C(=O)Cc1ccccc1Cl (stereo not drawn) | · | · | · | · | · | -2%
COc1ccccc1C(=O)Nc1nnn(C)n1 | -3% | 33% | 19 | -4 | -1% | -13%
CC(=O)c1ccc(NS(=O)(=O)c2ccc(-c3cnc(C4CC4)o3)cc2)cc1 | 0% | 34% | -4 | -6 | -27% | -11%
Cc1ccc(OCc2nc(C#N)c(NCCCn3ccnc3)o2)cc1 | -5% | -18% | -5 | -24 | · | -15%
C=C(C)CN1CCN(S(=O)(=O)c2ccc(C)c(N(C)S(=O)(=O)c3ccc(C)cc3)c2C)CC1 | -7% | 10µM* | -2 | -4 | -18% | -24%
CCC(C)n1c(SCC(=O)Nc2cc(C(C)(C)C)nn2-c2ccccc2)nc2ccccc2c1=O (stereo not drawn) | 6% | 10µM* | -2 | 15 | 5.9µM* | -15%
O=C(Cn1cc([N+](=O)[O-])cn1)N1CCCc2ccccc21 | 0% | 10% | 28 | 53* | i | 2%
O=C(O)C1C(c2ccccc2)c2ccccc2C(O)C1CO (stereo not drawn) | · | · | · | · | · | 20%
COCCn1c(C)cc(C2=NNC(=NC(C)(C)C)SC2)c1C | 3% | 12µM* | 10 | 4 | ? | 15%
CCC1CCCCN1S(=O)(=O)c1ccc2c(c1)CCN2C(=O)C1CCC1 (stereo not drawn) | -5% | 9.3µM* | -1 | -15 | · | 8%
NC(=O)CN1C(=O)NC2(CCCc3ccccc32)C1=O (stereo not drawn) | -5% | -2% | -3 | -20 | ? | 0%
O=C(NC(=S)NNC(=O)c1ccco1)c1ccc(F)cc1 | -7% | ? | 24* | + | ? | 116%
Cc1ccc(-c2cc(=O)c3cc(Cl)ccc3[nH]2)cc1 | -1% | 122% | 26* | 39* | 19% | ·
CC1=CCC2C(=O)N(CCc3c[nH]c4ccccc34)C(=O)C2C1 (stereo not drawn) | 2% | ? | 23* | + | ? | -1%
COC(=O)N/N=C/c1c(C)nn(-c2cccc(Cl)c2)c1Cl | -46% | 6% | 49* | 55* | ? | 0%
